Reference: PubChem BioAssay (NCI)
This is part of a sample that, as a whole, favours compounds with a hit. Of some 83,000 tested, about 20% had one in any assay.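 Plates (96-well) were seeded with cells, treated with compound at one concentration, and incubated for 48 hours before percent growth was determined.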 Unmarked numbers belong to inactive results. The source made the active and inactive calls. How the source made its calls: active means growth percent below 10; inactive means the rest.

Experiments:
Assay in all cases: NCI-60 one-dose screen, 48 h (100 = growth as untreated, 0 = no growth, -100 = all killed)
Details in all cases: 10 µM
DU-145 prostate = test system: DU-145 prostate
K-562 leukemia = test system: K-562 leukemia
MALME-3M melanoma = test system: MALME-3M melanoma
MDA-MB-231 breast = test system: MDA-MB-231 breast
RXF 393 renal = test system: RXF 393 renal
SF-268 CNS = test system: SF-268 CNS
SF-295 CNS = test system: SF-295 CNS
SF-539 CNS = test system: SF-539 CNS
UACC-257 melanoma = test system: UACC-257 melanoma
M14 melanoma = test system: M14 melanoma
HCT-15 colon = test system: HCT-15 colon
HT29 colon = test system: HT29 colon
SNB-75 CNS = test system: SNB-75 CNS
SNB-19 CNS = test system: SNB-19 CNS
U251 CNS = test system: U251 CNS
PC-3 prostate = test system: PC-3 prostate
SK-MEL-5 melanoma = test system: SK-MEL-5 melanoma
SK-MEL-28 melanoma = test system: SK-MEL-28 melanoma
LOX IMVI melanoma = test system: LOX IMVI melanoma
UACC-62 melanoma = test system: UACC-62 melanoma

| SMILES | growth (DU-145 prostate) [%] | growth (K-562 leukemia) | growth (MALME-3M melanoma) | growth (MDA-MB-231 breast) | growth (RXF 393 renal) | growth (SF-268 CNS) [%] | growth (SF-295 CNS) | growth (SF-539 CNS) | growth (UACC-257 melanoma) | growth (M14 melanoma) | growth (HCT-15 colon) | growth (HT29 colon) | growth (SNB-75 CNS) [%] | growth (SNB-19 CNS) [%] | growth (U251 CNS) [%] | growth (PC-3 prostate) | growth (SK-MEL-5 melanoma) | growth (SK-MEL-28 melanoma) | growth (LOX IMVI melanoma) | growth (UACC-62 melanoma) |
| --- | --- | --- | --- | --- | --- | --- | --- | --- | --- | --- | --- | --- | --- | --- | --- | --- | --- | --- | --- | --- |
| CCCCC1(O)CCCCC1 | 101 | 96.1% | 97.2% | 103% | 98.8% | 103 | 97.6% | 118% | 102% | 99.3% | 110% | 98.5% | 105 | 106 | 99.1 | 103% | 105% | 106% | – | – |
| O=C1/C(=C/c2ccc3c(c2)OCO3)SC(=S)N1C1c2ccccc2Oc2ccccc21 | 99.7 | 99.5% | 80.1% | 96% | 103% | 98.1 | 97.8% | 94.3% | 112% | 93.5% | 93% | 117% | 89.2 | 96.8 | 113 | 93.1% | 97.2% | 96.3% | 89.1% | – |
| O=C1/C=C/[C@@H](O)[C@@H]2C[C@@H](O)C[C@H]2/C=C/CCC[C@H](C(F)(F)F)O1 | 28.2 | 20.7% | -10.9% (active) | -31.8% (active) | -28.8% (active) | 17.9 | 78% | 21.4% | 6% (active) | 13.4% | 6.45% (active) | -28.3% (active) | 39.1 | 65.6 | – | 25.1% | -98.3% (active) | -8.65% (active) | -90.6% (active) | -3.9% (active) |
| COC(=O)C1OC1c1cc([N+](=O)[O-])ccc1OC (stereo not drawn) | 109 | 95.5% | 102% | 123% | 99.8% | 102 | 100% | 98.4% | 117% | 95% | 103% | 117% | 90.6 | 110 | – | 96% | 98.8% | 109% | 93.4% | 106% |
| COc1cc2c(Nc3ccc(S(N)(=O)=O)cc3)ncnc2c(OC)c1OC | 107 | 97.8% | 95% | 94.9% | 109% | 90.2 | 105% | 99.3% | 94.9% | 124% | 98% | 105% | 89.5 | 93.5 | 96.9 | 84.7% | – | 98.7% | 99.9% | 97.4% |
| O=C(CCC(C(=O)c1ccccc1)c1ccccc1)c1ccccc1 (stereo not drawn) | 86.4 | 18.7% | 43.4% | 77.9% | 78% | 85 | 36.9% | 99.9% | 90.5% | 52.2% | 45.8% | 34.1% | 79.9 | 89.8 | 90.4 | 55.5% | – | 80.5% | 91.9% | 63% |
| N#Cc1c(-c2ccc(Cl)cc2)n(O)c2ccccc12 | 25.4 | 11.6% | 6.37% (active) | 30.5% | 9.91% (active) | 32.5 | 42.1% | -10.1% (active) | 47.4% | 13.5% | 22.6% | 82.8% | 12.5 | 11 | – | 41.2% | -57.5% (active) | 15.6% | 23.8% | 8.34% (active) |
| CCOC(=O)CC(S(=O)(=O)c1ccccc1)S(=O)(=O)c1ccccc1 | 111 | 78.7% | 39.8% | 109% | 57.5% | 101 | 108% | 104% | 89.6% | 115% | 93.4% | 91% | 96.2 | 93.4 | – | 97.7% | 96.6% | 109% | 98.6% | 103% |
| COc1cccc(CNc2cccc3cn[nH]c23)c1O | 100 | 126% | 88.3% | 72.8% | 113% | 106 | 108% | 94.7% | 99% | 98.7% | 93.4% | 99.7% | 82 | 96.5 | 92.9 | 84.5% | – | 100% | 90.4% | 85.6% |
| COc1ccccc1-n1c(-c2sc(NC(C)=O)nc2C)n[nH]c1=S | 119 | 101% | 104% | 106% | 107% | 94.9 | 83.2% | 103% | 114% | 98.8% | 94.9% | 104% | 86.4 | 103 | – | 95.9% | 105% | 117% | 97.5% | 98.5% |
| COc1cc(-c2nn(-c3cccc(NC(=O)CCNc4ccc(N5CCOCC5)cc4)c3)cc2-c2ccncc2)ccc1Cl | 29.2 | 11.2% | 21.9% | -9.17% (active) | 20.9% | 31.8 | 13.4% | 29.1% | 20.1% | 2.71% (active) | 14.2% | 11.8% | 40.1 | 32.9 | 24 | 8.06% (active) | – | 31.6% | 6.71% (active) | 13.9% |
| COc1ccc(/C(C#N)=C/c2cccc(OC)c2OC)cc1 | 106 | 33.3% | 73.2% | 83.3% | 85.7% | 92.5 | 75.3% | 94.6% | 78% | 86% | 68.1% | 59.8% | 91.3 | 84.3 | – | 82% | 73.1% | 84.5% | 84.1% | 70.5% |
| COc1cc(-c2nn(-c3cccc(NC(=O)NCCNC(=O)c4cccc(C(F)(F)F)c4)c3)cc2-c2ccncc2)ccc1Cl | 48.9 | 8.57% (active) | 52.6% | 41.4% | 15.3% | 41.8 | 6.79% (active) | 22.2% | 51% | 15.3% | 53.2% | 21.1% | 16.5 | 53.5 | 28.4 | 17.6% | – | 57.6% | 31.7% | 50.7% |
| Cc1c2cnccc2c(C)c2c1oc1ccccc12 | 54.1 | 77.2% | 62.7% | 111% | 71.5% | 73.8 | 74.9% | 96.6% | 86.8% | 81.6% | 72.3% | 72.8% | 106 | 73.1 | – | 99.8% | 60.1% | 110% | 42.1% | 53.9% |
| O=S(=O)(Oc1ccc(-c2ccc3sccc3c2)cc1)c1ccccc1 | 107 | 89.6% | 105% | 97.3% | 97.1% | 105 | 93.9% | 108% | 104% | 114% | 89.8% | 88.9% | 120 | 96.8 | 108 | 91% | – | 97.9% | 101% | 74.9% |
| Cc1ccc(S(=O)(=O)N/N=C2\CCCc3ccccc32)cc1 | 114 | 97.2% | 105% | 108% | 103% | 102 | 104% | 108% | 93.8% | 118% | 109% | 115% | 92.4 | 94.6 | – | 90.3% | 103% | 105% | 94.8% | 92.9% |
